# Test results as given in PubChem BioAssay (EPA / NIEHS).
# “And” between values parts separate entries of the source, which are not always exact repeats. Equal entries are not always repeated. Some structures have more than one record in an assay (separate samples or runs), and their calls can disagree. The source made the active and inactive calls. Rule for the calls: active = hit-call score of the fitted dose curve at least 0.9, where 1 is the maximum; inactive = score below 0.9.
# Columns and labels:
# [1] = BSK_hDFCGF_Proliferation: Cell Proliferation Assessment in the BioMAP Diversity Plus: hDFCGF Assay (AID 2283059); details: primary human foreskin fibroblasts;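 note: curves fitted for both rise and fall of signal versus DMSO baseline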
# Method in brief: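 This proliferation readout used SRB total-protein staining of human foreskin fibroblasts […], normalized to DMSO with bidirectional curve fitting.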
# [2] = read-out: Macrophage colony-stimulating factor (MCSF), CSF1 (gene 1435); assay: BSK_hDFCGF_MCSF: BioMAP Diversity Plus: hDFCGF Assay for Macrophage colony-stimulating factor (MCSF) Biomarker Activity (AID 2283060); details: primary human foreskin fibroblasts; actives raise or lower the signal
# Method in brief: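 fibroblasts (human foreskin, primary), 24 h post-dose; M-CSF by ELISA; bidirectional fit, DMSO = baseline.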
# [3] = BSK_hDFCGF_SRB: Viability Assessment in the BioMAP Diversity Plus: hDFCGF Assay (AID 2283061); details: primary human foreskin fibroblasts;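 note: cells exposed to compound for 24 h before the read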
# Method in brief: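 SRB-based viability read on primary human skin fibroblasts at 24 h: TCA fixation, 0.1% dye, 560 nm. Gain or loss of signal is fitted against the DMSO negative control.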
# [4] = read-out: TIMP metallopeptidase inhibitor 1 (TIMP1), TIMP1 (gene 7076); assay: BSK_hDFCGF_TIMP1: BioMAP Diversity Plus: hDFCGF Assay for TIMP metallopeptidase inhibitor 1 (TIMP1) Biomarker Activity (AID 2283062); details: primary human foreskin fibroblasts; actives raise or lower the signal
# Method in brief: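 Bidirectional curve fitting against DMSO baseline yielded this endpoint, based on ELISA detection of TIMP-1 in primary human foreskin fibroblasts exposed to compound for 24 h.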
# [5] = read-out: Monokine induced gamma interferon (MIG), CXCL9 (gene 4283); assay: BSK_hDFCGF_MIG: BioMAP Diversity Plus: hDFCGF Assay for Monokine induced gamma interferon (MIG) Biomarker Activity (AID 2283063); details: primary human foreskin fibroblasts; actives raise or lower the signal
# Method in brief: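 Endpoint derived by bidirectional fitting relative to DMSO; MIG quantified via ELISA in primary human foreskin fibroblasts harvested 24 h after dosing.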
# [6] = read-out: Matrix Metallopeptidase 1 (MMP1), MMP1 (gene 4312); assay: BSK_hDFCGF_MMP1: BioMAP Diversity Plus: hDFCGF Assay for Matrix Metallopeptidase 1 (MMP1) Biomarker Activity (AID 2283064); details: primary human foreskin fibroblasts; actives raise or lower the signal
# Method in brief: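 Primary human foreskin fibroblasts exposed to chemicals for 24 h; MMP1 measured by ELISA. Cytotoxicity tracked by SRB staining in parallel cultures; bidirectional fit relative to DMSO.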
# [7] = read-out: Vascular cell adhesion molecule 1 (VCAM1), VCAM1 (gene 7412); assay: BSK_hDFCGF_VCAM1: BioMAP Diversity Plus: hDFCGF Assay for Vascular cell adhesion molecule 1 (VCAM1) Biomarker Activity (AID 2283065); details: primary human foreskin fibroblasts; actives raise or lower the signal;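 for AC50: VCAM-1 protein level quantified by ELISA after 24 h chemical exposure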
# Method in brief: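 Measured after 24 h chemical treatment of primary human skin fibroblasts, VCAM-1 was detected by ELISA and concentration-response analysed in both directions versus DMSO vehicle.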
# [8] = read-out: Plasminogen activator inhibitor-1 (PAI1), SERPINE1 (gene 5054); assay: BSK_hDFCGF_PAI1: BioMAP Diversity Plus: hDFCGF Assay for Plasminogen activator inhibitor-1 (PAI1) Biomarker Activity (AID 2283066); details: primary human foreskin fibroblasts; actives raise or lower the signal
# Method in brief: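 Human foreskin fibroblasts in the hDFCGF system were dosed with compound for 24 h; PAI-1 was quantified by ELISA. Bidirectional curve fitting used DMSO as negative control and baseline.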
# [9] = read-out: Intercellular Adhesion Molecule 1 (ICAM1), ICAM1 (gene 3383); assay: BSK_KF3CT_ICAM1: BioMAP Diversity Plus: KF3CT Assay for Intercellular Adhesion Molecule 1 (ICAM1) Biomarker Activity (AID 2283067); details: primary human keratinocytes with fibroblasts; actives raise or lower the signal
# Method in brief: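 Bidirectional curve fitting against a DMSO baseline was applied to ICAM-1 ELISA signal from primary human skin co-cultures harvested 24 h after treatment, with SRB staining of parallel wells for overt cytotoxicity.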
# [10] = read-out: Interferon-gamma inducible Protein 10 (IP10), CXCL10 (gene 3627); assay: BSK_KF3CT_IP10: BioMAP Diversity Plus: KF3CT Assay for Interferon-gamma inducible Protein 10 (IP10) Biomarker Activity (AID 2283068); details: primary human keratinocytes with fibroblasts; actives raise or lower the signal
# Method in brief: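 Signal is secreted/surface IP-10 by ELISA in a human primary skin co-culture of keratinocytes and foreskin fibroblasts, taken 24 h post-dosing; DMSO served as negative control.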
# [11] = BSK_KF3CT_SRB: Viability Assessment in the BioMAP Diversity Plus: KF3CT Assay (AID 2283069); details: primary human keratinocytes with fibroblasts;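 note: total protein by sulforhodamine B staining as a cytotoxicity measure; read 24 h after compound addition; fitted for both signal gain and loss against DMSO baseline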
# Method in brief: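 Human keratinocyte and foreskin fibroblast co-culture exposed to chemical for 24 h. Total protein measured in parallel cultures by 0.1% sulforhodamine B staining after 10% TCA fixation, read at 560 nm; bidirectional fit relative to DMSO.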
# [12] = read-out: Interleukin-1 alpha (IL1a), IL1A (gene 3552); assay: BSK_KF3CT_IL1a: BioMAP Diversity Plus: KF3CT Assay for Interleukin-1 alpha (IL1a) Biomarker Activity (AID 2283070); details: primary human keratinocytes with fibroblasts; actives raise or lower the signal
# Method in brief: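 Primary human keratinocyte plus foreskin fibroblast co-culture, dosed and measured at 24 h in 96-well plates. IL-1a level quantified by ELISA; bidirectional fit relative to DMSO.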
# [13] = read-out: TIMP metallopeptidase inhibitor 2 (TIMP2), TIMP2 (gene 7077); assay: BSK_KF3CT_TIMP2: BioMAP Diversity Plus: KF3CT Assay for TIMP metallopeptidase inhibitor 2 (TIMP2) Biomarker Activity (AID 2283071); details: primary human keratinocytes with fibroblasts; actives raise or lower the signal
# Method in brief: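 Human primary keratinocyte/foreskin fibroblast co-culture dosed with chemical and sampled at 24 h. TIMP-2 levels quantified by ELISA; bidirectional fitting against DMSO negative control as baseline.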
# [14] = read-out: C-C motif chemokine 2 (Homo sapiens) (UniProt P13500); assay: BSK_KF3CT_MCP1: BioMAP Diversity Plus: KF3CT Assay for Monocyte Chemoattractant Protein 1 (MCP1/CCL2) Biomarker Activity (AID 2283073); details: primary human keratinocytes with fibroblasts; actives raise or lower the signal
# Method in brief: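 Biomarker MCP-1 is measured by ELISA in primary human keratinocytes co-cultured with foreskin fibroblasts, 24 h after chemical treatment; DMSO serves as the negative control and activity baseline.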
# [15] = read-out: Matrix Metallopeptidase 9 (MMP9), MMP9 (gene 4318); assay: BSK_KF3CT_MMP9: BioMAP Diversity Plus: KF3CT Assay for Matrix Metallopeptidase 9 (MMP9) Biomarker Activity (AID 2283074); details: primary human keratinocytes with fibroblasts; actives raise or lower the signal;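 for AC50: MMP9 protein level quantified by ELISA in the co-culture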
# Method in brief: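 Human keratinocyte and foreskin fibroblast co-culture exposed to chemicals for 24 h; MMP9 biomarker measured by ELISA, bidirectional fitting relative to DMSO; cytotoxicity tracked by SRB total protein staining in parallel cultures.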
# CD40, CD40 (gene 958) = assay: BSK_LPS_CD40: BioMAP Diversity Plus: LPS Assay for CD40 Biomarker Activity (AID 2283076); details: primary human HUVEC with PBMC; actives raise or lower the signal
# Method in brief: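 Using a multiplexed primary human co-culture (umbilical vein endothelium plus PBMC), CD40 was read by ELISA 24 h after dosing, with cytotoxicity tracked by sulforhodamine B staining of parallel cultures and activity fitted bidirectionally versus DMSO.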
# [16] = read-out: E-selectin (Homo sapiens) (UniProt P16581); assay: BSK_LPS_Eselectin: BioMAP Diversity Plus: LPS Assay for Eselectin Biomarker Activity (AID 2283077); details: primary human HUVEC with PBMC; actives raise or lower the signal
# Method in brief: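 Dose chemical onto LPS-driven HUVEC/PBMC co-culture; after 24 h, run ELISA for E-selectin; fit up- and down-going responses relative to DMSO control.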
# [17] = read-out: Interleukin-8 (IL8), CXCL8 (gene 3576); assay: BSK_LPS_IL8: BioMAP Diversity Plus: LPS Assay for Interleukin-8 (IL8) Biomarker Activity (AID 2283078); details: primary human HUVEC with PBMC; actives raise or lower the signal
# Method in brief: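 In this LPS system, chemical-treated human umbilical vein endothelium/PBMC co-cultures were harvested at 24 h for IL-8 ELISA.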
# [18] = read-out: Transforming growth factor beta 1 (TGFb1), TGFB1 (gene 7040); assay: BSK_KF3CT_TGFb1: BioMAP Diversity Plus: KF3CT Assay for Transforming growth factor beta 1 (TGFb1) Biomarker Activity (AID 2283072); details: primary human keratinocytes with fibroblasts; actives raise or lower the signal
# Method in brief: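 Human keratinocyte plus foreskin fibroblast primary co-culture, dosed with chemical for 24 h. TGF-b1 quantified by ELISA. Activity fitted bidirectionally against DMSO negative control as baseline.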
# [19] = read-out: urokinase plasminogen activator (uPA), PLAU (gene 5328); assay: BSK_KF3CT_uPA: BioMAP Diversity Plus: KF3CT Assay for urokinase plasminogen activator (uPA) Biomarker Activity (AID 2283075); details: primary human keratinocytes with fibroblasts; actives raise or lower the signal
# Method in brief: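 Primary human keratinocyte/foreskin fibroblast co-culture exposed to chemical; uPA measured by ELISA at 24 h. Bidirectional fit versus DMSO, with parallel SRB total-protein staining for cytotoxicity.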
# Chain of E-selectin (Homo sapiens) (P16581 whole entry, looked up): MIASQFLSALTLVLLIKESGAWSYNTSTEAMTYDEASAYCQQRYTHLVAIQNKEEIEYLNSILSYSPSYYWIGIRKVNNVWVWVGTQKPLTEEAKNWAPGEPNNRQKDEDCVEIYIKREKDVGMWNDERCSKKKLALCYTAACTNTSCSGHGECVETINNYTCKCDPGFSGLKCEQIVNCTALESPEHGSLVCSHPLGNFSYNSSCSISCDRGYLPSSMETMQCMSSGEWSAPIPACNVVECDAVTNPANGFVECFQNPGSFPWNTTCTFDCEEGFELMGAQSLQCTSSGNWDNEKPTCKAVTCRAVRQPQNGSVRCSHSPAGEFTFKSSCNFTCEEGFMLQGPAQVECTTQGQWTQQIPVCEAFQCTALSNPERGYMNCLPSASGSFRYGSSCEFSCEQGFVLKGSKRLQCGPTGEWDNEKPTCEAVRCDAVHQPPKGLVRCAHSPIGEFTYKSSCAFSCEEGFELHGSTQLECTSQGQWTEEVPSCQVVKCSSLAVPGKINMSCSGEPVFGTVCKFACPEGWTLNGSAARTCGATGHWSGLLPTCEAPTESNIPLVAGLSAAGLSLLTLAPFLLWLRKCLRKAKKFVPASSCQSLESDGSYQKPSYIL
smiles,measurement,setting,value
CO/C=C(/C(=O)OC)c1ccccc1COc1cccc(C(F)(F)F)n1,AC50,[1],4.78 µM (active)
same,AC50,[2],7.27 µM (active)
same,AC50,[3],10.7 µM (active)
same,outcome,[4],inactive
same,outcome,[5],inactive
same,AC50,[6],6.92 µM (active)
same,outcome,[7],inactive
same,AC50,[8],11.1 µM (active)
same,outcome,[9],inactive
same,outcome,[10],inactive
same,outcome,[11],inactive
same,outcome,[12],inactive
same,outcome,[13],inactive
same,outcome,[14],inactive
same,AC50,[15],12.7 µM (active)
same,AC50,"CD40, CD40 (gene 958)",18.3 µM (active)
same,AC50,[16],7.16 µM (active)
same,AC50,[17],3.06 µM (active)
O=C(O)C(F)(F)C(F)(F)C(F)(F)C(F)(F)C(F)(F)C(F)(F)C(F)(F)C(F)(F)C(F)(F)F,AC50,[1],13.5 µM (active) and 16.5 µM (active) and 17.1 µM (active)
same,AC50,[2],30.4 µM (active) and 21.9 µM (active) and 21.6 µM (active)
same,AC50,[3],28.5 µM (active) and 48.8 µM (active) and 49 µM (active)
same,AC50,[4],35 µM (active) and 22.2 µM (active) and 39.3 µM (active)
same,AC50,[5],33 µM (active) and 36.5 µM (active) and 37.9 µM (active)
same,AC50,[6],33.3 µM (active) and 26.9 µM (active) and 40.3 µM (active)
same,AC50,[8],33.1 µM (active) and 38.3 µM (active) and 47 µM (active)
same,AC50,[9],36.7 µM (active) and 45.8 µM (active) and 54.9 µM (active)
same,AC50,[10],17.3 µM (active) and 46.9 µM (active) and 40.5 µM (active)
same,AC50,[11],33.1 µM (active) and 50.3 µM (active) and 50.8 µM (active)
same,AC50,[12],33.5 µM (active) and 47.2 µM (active) and 46.8 µM (active)
same,AC50,[13],31 µM (active) and 45 µM (active) and 44.7 µM (active)
same,AC50,[18],30.8 µM (active)
same,AC50,[14],22.7 µM (active) and 27.9 µM (active) and 18.5 µM (active)
same,AC50,[15],20 µM (active) and 30.2 µM (active) and 27.5 µM (active)
same,AC50,[19],31.4 µM (active) and 55 µM (active) and 50.7 µM (active)
same,AC50,"CD40, CD40 (gene 958)",30 µM (active) and 49.1 µM (active)
same,outcome,"CD40, CD40 (gene 958)",inactive
same,AC50,[16],53.8 µM (active) and 51 µM (active)
same,outcome,[16],inactive
same,AC50,[17],46.1 µM (active) and 46.7 µM (active)
same,outcome,[17],inactive
CN(C)CCO,outcome,[1],inactive
same,outcome,[2],inactive
same,outcome,[3],inactive
same,outcome,[4],inactive
same,outcome,[5],inactive
same,outcome,[6],inactive
same,outcome,[7],inactive
same,outcome,[8],inactive
same,outcome,[9],inactive
same,outcome,[10],inactive
same,outcome,[11],inactive
same,outcome,[12],inactive
same,outcome,[13],inactive
same,outcome,[14],inactive
same,outcome,[15],inactive
same,outcome,"CD40, CD40 (gene 958)",inactive
same,outcome,[16],inactive
same,outcome,[17],inactive
c1cc2ccc3cccc4ccc(c1)c2c34,AC50,[1],15 µM (active)
same,outcome,[2],inactive
same,outcome,[3],inactive
same,outcome,[4],inactive
same,outcome,[5],inactive
same,outcome,[6],inactive
same,outcome,[8],inactive
same,outcome,[9],inactive
same,outcome,[10],inactive
same,outcome,[11],inactive
same,outcome,[12],inactive
same,outcome,[13],inactive
same,outcome,[18],inactive
same,outcome,[14],inactive
same,outcome,[15],inactive
same,outcome,[19],inactive
same,outcome,"CD40, CD40 (gene 958)",inactive
same,outcome,[16],inactive
same,outcome,[17],inactive
CCOC(=O)C(O)(c1ccc(Cl)cc1)c1ccc(Cl)cc1,AC50,[1],30.9 µM (active)
same,AC50,[2],20 µM (active)
same,outcome,[3],inactive
same,outcome,[4],inactive
same,AC50,[5],14.3 µM (active)
same,outcome,[6],inactive
same,AC50,[7],26.9 µM (active)
same,AC50,[8],13.2 µM (active)
same,outcome,[9],inactive
same,outcome,[10],inactive
same,outcome,[11],inactive
same,outcome,[12],inactive
same,outcome,[13],inactive
same,outcome,[18],inactive
same,outcome,[14],inactive
same,outcome,[15],inactive
same,outcome,[19],inactive
same,AC50,"CD40, CD40 (gene 958)",26.1 µM (active)
same,AC50,[16],31.5 µM (active)
same,AC50,[17],35.2 µM (active)
